For five compounds, composite z-score and z-score results are on record in PubChem BioAssay.

Test [1] can be described thus: binders of probe aFSTL3 on microarray, primary screen, stem cell growth factor project, biochemical, small-molecule microarray, fluorescence 635/667 (AID 1064).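 Also: measures binding of the biotinylated anti-FSTL3 antibody to printed compounds.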 Conditions: higher = more signal.
The nature of test [2]: binders from COS7 lysate, DM2A8 probe, primary screen, torsin A project, cell lysate, small-molecule microarray, fluorescence 635/667 (AID 1065). Conditions: higher = more signal, COS7 lysate expressing mutant human TOR1A.
Test [3] in a line: binders of probe aFGF2 on microarray, primary screen, stem cell growth factor project, biochemical, small-molecule microarray, fluorescence 635/667 (AID 1067).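 Also: measures binding of biotinylated aFGF2 protein to printed compounds on slides; z-score merges feature fluorescence and signal-to-noise across triplicate slides.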 Conditions: higher = more signal.
Test [4] can be described thus: binders of probe aFGF10 on microarray, primary screen, stem cell growth factor project, biochemical, small-molecule microarray, fluorescence 635/667 (AID 1071).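 Also: score merges 667 nm spot intensity and signal to noise from triplicate slides.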 Conditions: higher = more signal.
The target of test [5] is Neurogenic locus notch homolog protein 2 (Homo sapiens) (UniProt Q04721). The experiment in a line: Notch2 binders on small-molecule microarrays, primary screen, biochemical, small-molecule microarray, 635 nm fluorescence, stem cell growth factors (AID 1073). The following applies: Notch2 binding, higher = more signal.
For test [6], the target named is Pro-neuregulin-1, membrane-bound isoform (Homo sapiens) (UniProt Q02297). The experiment in a line: NRG1 binders on small-molecule microarrays, primary screen, psychiatric disease protein project, biochemical, small-molecule microarray, fluorescence 635/667 (AID 1075).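 Also: score combines 667 nm spot fluorescence with signal to noise.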 Conditions: NRG1 binding, 635 nm fluorescence, higher = more signal.
Chain of Pro-neuregulin-1, membrane-bound isoform (Homo sapiens) (Q02297 whole entry, looked up, the tested form may be a part, canonical isoform): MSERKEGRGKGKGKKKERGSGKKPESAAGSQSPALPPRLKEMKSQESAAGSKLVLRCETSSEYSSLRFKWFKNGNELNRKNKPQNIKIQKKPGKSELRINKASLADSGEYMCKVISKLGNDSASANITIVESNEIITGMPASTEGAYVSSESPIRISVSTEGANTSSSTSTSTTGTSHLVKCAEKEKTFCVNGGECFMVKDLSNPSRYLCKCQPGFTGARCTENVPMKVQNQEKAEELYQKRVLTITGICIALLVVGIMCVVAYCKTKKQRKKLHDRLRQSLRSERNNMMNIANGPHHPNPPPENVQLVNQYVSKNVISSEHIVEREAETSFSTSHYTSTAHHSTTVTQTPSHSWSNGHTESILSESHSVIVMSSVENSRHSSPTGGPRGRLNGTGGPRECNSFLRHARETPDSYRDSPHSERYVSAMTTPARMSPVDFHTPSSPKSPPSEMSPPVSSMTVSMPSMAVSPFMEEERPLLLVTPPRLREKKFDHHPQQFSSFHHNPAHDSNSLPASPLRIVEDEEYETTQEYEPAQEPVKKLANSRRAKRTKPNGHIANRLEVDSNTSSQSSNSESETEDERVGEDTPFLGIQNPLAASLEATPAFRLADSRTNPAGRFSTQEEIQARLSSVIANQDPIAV
Test [7] has as its system Neuregulin-1 EGF-like domain. Description: binders of neuregulin-1 EGF-like domain, primary screen, biochemical, small-molecule microarray, 635 nm fluorescence (AID 1081).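 Also: binding of the protein to compounds printed on small-molecule microarray slides.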 The following applies: small-molecule microarray binding, higher = more signal.
The nature of test [8]: FRG1 promoter luciferase signal modulators, primary screen, FRG1 inhibition for FSHD, cell-based, C2C12 myotubes, firefly/Renilla luciferase, luminescence (AID 1084). The following applies: higher = more signal, called active from +8 up or from −8 down.
Test [9] in a line: binders of probe aFST on microarray, primary screen, stem cell growth factor project, biochemical, small-molecule microarray, fluorescence 635/667 (AID 1086).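 Also: score merges 667 nm fluorescence with signal-to-noise of each printed compound spot.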 Conditions: higher = more signal.
Test [10] can be described thus: binders of probe aHhip on microarray, primary screen, stem cell growth factor project, biochemical, small-molecule microarray, fluorescence 635/667 (AID 1087).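 Also: score merges spot fluorescence at 667nm with spot signal to noise ratio.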 Conditions: higher = more signal.
The test system of test [11] is PRMT1 (protein arginine N-methyltransferase 1). The experiment in a line: PRMT1 binders on small-molecule microarrays, primary screen, biochemical, small-molecule microarray, 635 nm fluorescence (AID 1088).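 Also: binding of Prmt1 protein to compounds spotted on small-molecule microarray slides.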 The following applies: small-molecule microarray binding, higher = more signal.
A short description of test [12]: yeast growth modulation, basal conditions, primary screen, YJM789 clinical isolate, OD600, 24 h (AID 1089).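 Also: growth of clinical yeast isolate S. cerevisiae YJM 789 seeded 1000 cells per well; test concentration not given here.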 The following applies: S. cerevisiae YJM789 growth, higher = more signal, called active from +8 up or from −8 down.
The nature of test [13]: fission yeast growth modulation, primary screen, strain 972, OD600, 24 h, no modulator (AID 1090).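 Also: basal condition with compound alone and no growth modifier present; test concentration not given here.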 Conditions: S. pombe 972 growth, higher = more signal, called active from +8 up or from −8 down.
The nature of test [14]: S. cerevisiae growth modulation with rapamycin, primary screen, strain BY4716, OD600, 96 h (AID 1091). Also: test concentration not given here. Conditions: higher = more signal, called active from +8 up or from −8 down.
Test [15] concerns the target Torsin-1A-interacting protein 2 (Homo sapiens) (UniProt Q8NFQ8). The experiment in a line: LULL1 binders on small-molecule microarray, primary screen, cell lysate, human LULL1 lysate, 635/667 nm fluorescence (AID 1092).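 Also: probe is lysate of COS7 cells overexpressing human LULL1; score merges per-feature 667 nm fluorescence with signal-to-noise.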 The following applies: hLULL1 lysate binding, 635 nm fluorescence, higher = more signal.
The nature of test [16]: E. coli growth modulation, two-sided OD650, primary screen, E. coli filamentation project, strain DRC41, 24 h (AID 1093).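 Also: MC1000 strain lacking acrAB efflux and sulA so SOS filamentation is blocked; test concentration not given here.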 Conditions: OD650, 24 h, higher = more signal, called active from +8 up or from −8 down.
Test [17] in a line: small-molecule microarray binders of probe aLefty2, primary screen, biochemical, biotinylated probe, 635/667 nm fluorescence (AID 1094).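 Also: score merges spot fluorescence near 667 nm with spot signal-to-noise ratio.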 Conditions: higher = more signal.
Test [18] relates to Noggin (protein binding on small-molecule microarray). Description: Noggin binders on small-molecule microarray, primary screen, biochemical, 635/667 nm fluorescence (AID 1095).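 Also: score merges 667 nm feature fluorescence with signal to noise over triplicate slides.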 The following applies: 635 nm fluorescence, higher = more signal.
Test [19] concerns the target Neurogenic locus notch homolog protein 3 (Homo sapiens) (UniProt Q9UM47). The experiment in a line: NOTCH3 binders on small-molecule microarray, primary screen, biochemical, 635/667 nm fluorescence (AID 1096). Conditions: NOTCH3 binding, 635 nm fluorescence, higher = more signal.
Test [20] can be described thus: small-molecule microarray binders of probe aEGFR, primary screen, biochemical, biotinylated probe, 635/667 nm fluorescence (AID 1097).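 Also: probe is a biotinylated anti-EGFR antibody binding compounds printed on slides; score combines fluorescence near 667 nm and signal to noise of each spot.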 Conditions: higher = more signal.

Activity calls are given as the source filed them.

Chain of Neurogenic locus notch homolog protein 3 (Homo sapiens) (Q9UM47 whole entry, looked up): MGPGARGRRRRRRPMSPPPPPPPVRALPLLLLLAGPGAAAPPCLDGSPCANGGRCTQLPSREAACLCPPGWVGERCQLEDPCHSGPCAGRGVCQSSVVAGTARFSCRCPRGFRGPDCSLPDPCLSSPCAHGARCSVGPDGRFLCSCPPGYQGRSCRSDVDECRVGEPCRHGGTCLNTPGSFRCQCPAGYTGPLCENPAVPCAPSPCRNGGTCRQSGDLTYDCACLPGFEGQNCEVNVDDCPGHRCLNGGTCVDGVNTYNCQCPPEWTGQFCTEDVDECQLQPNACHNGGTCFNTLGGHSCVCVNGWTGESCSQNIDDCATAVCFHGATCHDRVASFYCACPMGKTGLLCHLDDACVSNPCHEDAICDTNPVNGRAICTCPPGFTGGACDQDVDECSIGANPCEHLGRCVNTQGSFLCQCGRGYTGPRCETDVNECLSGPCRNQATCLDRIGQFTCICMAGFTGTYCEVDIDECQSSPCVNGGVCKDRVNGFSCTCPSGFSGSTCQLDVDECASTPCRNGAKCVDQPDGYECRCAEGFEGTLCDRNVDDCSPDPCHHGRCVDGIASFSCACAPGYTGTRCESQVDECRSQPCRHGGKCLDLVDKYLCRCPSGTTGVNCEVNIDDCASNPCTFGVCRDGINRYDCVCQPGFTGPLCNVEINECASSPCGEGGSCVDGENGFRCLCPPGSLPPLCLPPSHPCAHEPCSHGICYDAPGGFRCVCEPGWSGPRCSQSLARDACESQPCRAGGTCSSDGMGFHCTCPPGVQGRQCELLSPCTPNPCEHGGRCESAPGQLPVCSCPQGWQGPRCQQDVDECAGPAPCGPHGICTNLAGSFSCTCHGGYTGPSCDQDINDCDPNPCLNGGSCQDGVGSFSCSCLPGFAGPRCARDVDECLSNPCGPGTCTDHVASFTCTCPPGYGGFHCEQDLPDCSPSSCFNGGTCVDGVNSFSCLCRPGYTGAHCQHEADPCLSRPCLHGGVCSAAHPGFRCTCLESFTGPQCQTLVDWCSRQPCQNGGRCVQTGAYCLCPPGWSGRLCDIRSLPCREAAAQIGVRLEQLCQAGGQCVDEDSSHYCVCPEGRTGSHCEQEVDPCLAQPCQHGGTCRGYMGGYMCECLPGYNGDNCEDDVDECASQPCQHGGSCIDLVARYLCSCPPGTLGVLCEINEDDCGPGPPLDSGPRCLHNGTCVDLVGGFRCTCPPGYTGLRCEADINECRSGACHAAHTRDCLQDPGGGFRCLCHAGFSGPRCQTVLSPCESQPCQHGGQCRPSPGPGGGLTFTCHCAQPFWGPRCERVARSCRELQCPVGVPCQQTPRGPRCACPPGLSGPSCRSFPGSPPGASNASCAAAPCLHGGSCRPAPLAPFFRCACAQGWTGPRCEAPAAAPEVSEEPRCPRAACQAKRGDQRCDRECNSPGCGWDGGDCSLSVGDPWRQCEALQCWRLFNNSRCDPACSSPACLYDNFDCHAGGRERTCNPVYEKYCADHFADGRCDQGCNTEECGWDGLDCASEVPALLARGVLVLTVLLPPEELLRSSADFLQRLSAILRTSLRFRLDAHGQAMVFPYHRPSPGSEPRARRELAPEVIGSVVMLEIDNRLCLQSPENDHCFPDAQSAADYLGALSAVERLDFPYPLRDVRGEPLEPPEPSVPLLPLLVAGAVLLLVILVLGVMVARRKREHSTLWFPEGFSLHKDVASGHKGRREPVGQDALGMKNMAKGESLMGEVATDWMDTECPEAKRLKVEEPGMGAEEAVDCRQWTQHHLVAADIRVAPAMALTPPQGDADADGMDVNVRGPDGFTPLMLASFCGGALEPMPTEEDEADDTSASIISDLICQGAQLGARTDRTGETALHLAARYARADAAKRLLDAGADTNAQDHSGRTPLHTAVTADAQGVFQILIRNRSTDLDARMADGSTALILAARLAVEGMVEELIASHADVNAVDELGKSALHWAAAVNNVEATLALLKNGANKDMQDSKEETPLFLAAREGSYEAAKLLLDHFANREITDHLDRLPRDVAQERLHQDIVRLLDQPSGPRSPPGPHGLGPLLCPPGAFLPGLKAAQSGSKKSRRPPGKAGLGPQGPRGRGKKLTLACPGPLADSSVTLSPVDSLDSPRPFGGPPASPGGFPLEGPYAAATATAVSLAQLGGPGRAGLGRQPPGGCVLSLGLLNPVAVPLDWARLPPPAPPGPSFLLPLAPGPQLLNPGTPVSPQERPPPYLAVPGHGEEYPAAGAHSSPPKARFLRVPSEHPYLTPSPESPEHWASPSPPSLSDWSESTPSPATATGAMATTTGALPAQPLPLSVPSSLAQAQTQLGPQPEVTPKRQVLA
Chain of Torsin-1A-interacting protein 2 (Homo sapiens) (Q8NFQ8 whole entry, looked up): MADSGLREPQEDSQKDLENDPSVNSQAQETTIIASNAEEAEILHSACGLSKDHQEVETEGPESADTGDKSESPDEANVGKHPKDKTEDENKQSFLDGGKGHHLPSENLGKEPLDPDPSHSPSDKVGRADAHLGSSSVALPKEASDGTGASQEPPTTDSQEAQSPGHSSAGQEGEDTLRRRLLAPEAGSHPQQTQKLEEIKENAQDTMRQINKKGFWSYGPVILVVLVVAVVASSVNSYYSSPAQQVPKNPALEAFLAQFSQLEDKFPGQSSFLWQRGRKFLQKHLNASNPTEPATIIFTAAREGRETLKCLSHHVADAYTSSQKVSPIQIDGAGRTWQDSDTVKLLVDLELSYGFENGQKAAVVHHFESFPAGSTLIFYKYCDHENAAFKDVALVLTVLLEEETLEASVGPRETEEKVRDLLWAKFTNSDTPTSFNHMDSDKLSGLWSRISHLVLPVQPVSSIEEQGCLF

Regarding `CCCC[C@@H]1C[C@H]1[C@@H](NC(=O)c1ccco1)c1ccccc1C(F)(F)F`, the composite z-score in [1] was 2.82; in [2], -0.108; in test [3] it was 0.806; in test [4] it was 0.0033; in [5], 0.967; in test [6], 0.382. Also, the composite z-score in test [7] is -0.226; in [9], 2.87; in test [10], 3.61; in test [11], -0.191; in test [15], 1.53; in test [17], 1.36. Further, the composite z-score in [18] was -0.339; in test [19] it was 0.453; in test [20] it was 0.856. Besides, the z-score is 0.792 (inactive) in test [8]; 0.493 (inactive) in [12]; 1.13 (inactive) in test [13]; -0.0491 (inactive) in test [14]; -0.763 (inactive) in test [16].
In the case of `COCCOC(=O)N1C(=O)[C@@]2(c3ccccc31)[C@H](c1ccccc1OCCO)N1[C@H](c3ccccc3)[C@H](c3ccccc3)OC(=O)[C@H]1[C@@H]2C(=O)N1CCN(c2ncccn2)CC1`, the composite z-score in test [1] was 0.0686; in [2], 1.07; in test [3] it was -0.0629; in test [4], 0.0228; in test [5] it was 0.598; in test [6], 1.38. Also, the composite z-score in [7] was 1.18; in test [9], 0.152; in test [10], -0.0672; in test [11], 1.54; in [15], 2.59; in test [17] it was -0.0529. The values for the composite z-score in test [18], in test [19] and in test [20] were 0.994, 1.11 and -0.12, respectively. The z-score in test [8] was -2.05 (inactive); in [12], 1.68 (inactive); in test [13], 1.58 (inactive); in test [14], 8.88 (active); in [16] it was 0.22 (inactive).
Consider `[N-]=[N+]=NCc1ccccc1C[C@]1(C(=O)N2CCCCC2)N=C(c2ccc(OCCCO)cc2)O[C@H]1c1ccccc1N=[N+]=[N-]`, for which the composite z-score stood at 0.643 in [1]; 0.133 in [2]; 0.158 in test [3]; 0.816 in test [4]; 1.3 in [5]; 1.57 in [6]. Moreover, the composite z-score in test [7] was 1.1; in test [9] it was 0.637; in [10] it was -0.233; in [11], 1.57; in [15], 3.09; in [17], 0.202. In addition, the composite z-score in test [18] is -0.112; in test [19], 1.07; in [20], 0.262. The z-score is -1.99 (inactive) in test [8]; -0.912 (inactive) in test [12]; -0.371 (inactive) in test [13]; 6.08 (inactive) in [14]; -0.442 (inactive) in test [16].
On to `C=C(CCCC)C(=O)CC[C@@H](OC(=O)c1ccccc1-c1ccccc1C(=O)O)c1ccc(OCCO)cc1`, for which the composite z-score was -0.281 in test [1]; 0.358 in test [2]; -0.128 in test [3]; 0.826 in test [4]; -0.278 in test [5]; 0.529 in test [6]. The composite z-score in test [7] was 0.562; in test [9], 0.135; in test [10], 0.011; in [11] it was 1.53; in test [15], 0.259; in test [17], -0.0272. In addition, the composite z-score was 0.931 in test [18], 0.462 in [19] and -0.0767 in test [20]. The z-score is -0.109 (inactive) in [8]; -0.848 (inactive) in [12]; -1.57 (inactive) in test [13]; -1.2 (inactive) in test [14]; 0.502 (inactive) in test [16].
For the compound `COc1cc(Br)cc(C(O)C2C=CC3C(=O)N(C)C(=O)C3N2N2CCCCC2)c1OC` (stereo not given), the composite z-score in test [1] was 0.0974; in test [2], -1.02; in test [3], -0.053; in [4], -0.207; in test [5] it was 0.224; in [6] it was 0.818. Further, the composite z-score is 1.31 in [7]; 0.347 in test [9]; 0.0677 in test [10]; -0.962 in test [11]; 1.49 in test [15]; 0.118 in test [17]. Further, the composite z-score in [18] is -1.27; in test [19], -0.702; in [20], 0.0122. The z-score in test [8] is 0.876 (inactive); in test [12], 0.733 (inactive); in [13] it was 1.13 (inactive); in [14], 1.73 (inactive); in [16], -1.54 (inactive).
